Values joined by “and” are separate entries in the source; they are usually repeats but may differ in a detail not shown here. Identical values can stand only once. Results filed as inconclusive are left out. Where a call stands in place of a potency, no number is given. Active and inactive are the calls of the source. Unless noted, calls come from the whole dose curve.
Experiment: qHTS assay for small molecules that induce genotoxicity in human embryonic kidney cells expressing luciferase-tagged ATAD5 (AID 651632; active = well fitted activation curve with a large enough effect in the repeat runs; note: nearly all actives have a fitted effect of over 15% in size)
Settings: HEK293T ATAD5-luciferase induction, 16 h; series mostly up to 83.3 µM
How it was run: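 HEK293T cells carrying a luciferase reporter tagged to ATAD5 were exposed to compound or DMSO vehicle for 16 hr at 37C, 5% CO2. Amplite was added, and after 30 min at room temperature luciferase activity was read as a marker of ATAD5 induction.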

Compound	Potency
Fc1ccc(Oc2ccnc3cc(Cl)cc(Cl)c23)cc1	inactive
O=C(Nc1ccc2[nH]ccc2c1)c1cc2cc(F)ccc2n1Cc1cccc(F)c1	inactive
CC(C)C1CCC(Cc2ccc(Cl)cc2)C1(O)Cn1cncn1 (stereo unspecified)	inactive
ClC1=C(Cl)[C@]2(Cl)[C@H]3[C@H]([C@H]4C=C[C@H]3C4)[C@@]1(Cl)C2(Cl)Cl	inactive
CC(C)[C@H](C(=O)OC(C#N)c1cccc(Oc2ccccc2)c1)c1ccc(OC(F)F)cc1 (stereo partly specified)	inactive
CC1(c2ccc(Oc3ccccc3)cc2)OC(=O)N(Nc2ccccc2)C1=O (stereo unspecified)	inactive
Oc1cc(Cl)c(Cl)c(Cl)c1	inactive
Oc1ccc(C(=C(Cl)Cl)c2ccc(O)cc2)cc1	inactive
CN(C)S(=O)(=O)N(SC(F)(Cl)Cl)c1ccccc1	inactive
CCCCCCCCCCCCBr	inactive
Nc1ccccc1C(=O)OC/C=C/c1ccccc1	inactive
Nc1ccc(Cc2ccc(N)c(Cl)c2)cc1Cl	inactive
CC(C)OC(=O)C(O)(c1ccc(Cl)cc1)c1ccc(Cl)cc1	inactive
CC1(C)C(/C=C(\Cl)C(F)(F)F)C1C(=O)OC(C#N)c1cccc(Oc2ccccc2)c1 (stereo unspecified)	inactive

Experiment: qHTS assay for small molecule agonists of the p53 signaling pathway - cell viability (AID 651633); note: nearly all actives have a fitted effect of over 30% in size; note: potency is the fitted concentration of half-maximal effect
Settings: p53RE-bla HCT-116 viability, ATP luminescence, 16 h; series mostly up to 83.3 µM
How it was run: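 Viability counter-read: CellTiter-Glo luminescence (30 min, room temperature) in the same p53RE-bla plates. These plates had been exposed to compounds for 16 h at 37 C.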

Compound	Potency
O=c1[nH]c2ccccc2n1CCCN1CCC(n2c(=O)[nH]c3cc(Cl)ccc32)CC1	inactive
CCCCCCCCc1ccc(O)cc1	12.3 µM (active)
N#CCCC(Br)(C#N)CBr (stereo unspecified)	inactive
CC(=O)[O-].[Tl+]	43.5 µM (active)
O=C(O)C1C2CCC(O2)C1C(=O)O (stereo unspecified)	inactive
CN(C)C(=S)S	inactive
CN(C)c1ccc(N=Nc2ccccc2)cc1	inactive
CCCCN(CCCC)C(=S)[S-].CCCCN(CCCC)C(=S)[S-].[Zn+2]	9.44 µM (active) and 61.1 µM (active)
N#CC(Cl)Cl	inactive
C[C@@H]1CC[C@@]2(OC1)O[C@H]1[C@@H](O)[C@H]3[C@@H]4CC[C@H]5C[C@@H](O[C@@H]6O[C@H](CO)[C@H](O[C@@H]7O[C@H](CO)[C@@H](O)[C@H](O[C@@H]8OC[C@@H](O)[C@H](O)[C@H]8O)[C@H]7O[C@@H]7O[C@H](CO)[C@@H](O)[C@H](O[C@@H]8O[C@H](CO)[C@@H](O)[C@H](O)[C@H]8O)[C@H]7O)[C@H](O)[C@H]6O)[C@H](O)C[C@]5(C)[C@H]4CC[C@]3(C)[C@H]1[C@@H]2C	23 µM (active)
[Hg+2].[I-].[I-]	61.1 µM (active)
N#C/C=C/C#N	inactive
CN(C)C(=S)[S-].CN(C)C(=S)[S-].[Cu+2]	inactive
O=C/C(Cl)=C(/Cl)C(=O)O	inactive
O=[N+]([O-])c1cc(C(F)(F)F)c(Cl)c([N+](=O)[O-])c1Cl	27.3 µM (active)
CC(=O)Nc1ccc2c(c1)Cc1ccccc1-2	inactive
CC(=O)[O-].CC(=O)[O-].[Hg+2]	1.93 µM (active)

Source: PubChem BioAssay (Tox21)
